GDH-TPI counter-1 – GDH-TPI coupled enzyme inhibition counter-screen; GDH-TPI coupled enzyme counterscreen, NADH absorbance; inhibition, % at 4.8 µM; hit rate 1.2% among 360,000; AID 588335; in the data active means inhibition above about 30%
Yp Topo-I inh – blocks Yersinia pestis topoisomerase I activity. Y. pestis Topo-I cleavage product accumulation, plate reader. AID 504884. hit rate 0.064% among 360,000. activity, % at 10 µM; in the data active means activity above about 50%, passing the limit was not always enough
PrPC TRFRET – cell surface PrPC inhibition, primary TR-FRET screen; P04156; TR-FRET read-out; inhibition, % at 13.8 µM; hit rate 0.43% among 370,000; in the data active means inhibition above about 24%
TcdB GH inh – TcdB glycohydrolase inhibition. P18177. TcdB glycohydrolase enzymatic assay, plate reader. inhibition, % at 9.99 µM. hit rate 0.24% among 350,000. AID 652162; in the data active means inhibition above about 10%
Mtb FBA inh – inhibits M. tuberculosis FBA enzyme | hit rate 2.3% among 360,000 | purified M. tuberculosis FBA, fluorescence read-out | inhibition, % at 1 µM
Mtb FBA confirm – Mtb FBA inhibition, confirmed; shares compounds with Mtb FBA inh; purified M. tuberculosis FBA, fluorescence read-out; inhibition, % at 1 µM; hit rate 78% among 5,600
GDH-TPI counter-2 – counter-screen for M. tuberculosis FBA inhibitors: GDH-TPI coupled enzyme inhibition. shares compounds with Mtb FBA inh. GDH-TPI coupled enzyme counterscreen, fluorescence. inhibition, % at 1 µM. hit rate 81% among 5,600. AID 652141; in the data active means inhibition above about 10%
Numbers stand for hits; 0 = inactive; - = no result given; + = active, no number. The list is not random: actives were taken first. Their share in the collection is about 3.2%. Unless noted, no stated cut-off is given here; in the data, active means inhibition above about 27%; inactive means the rest.

SMILES	GDH-TPI counter-1	Yp Topo-I inh	PrPC TRFRET	TcdB GH inh	Mtb FBA inh	Mtb FBA confirm	GDH-TPI counter-2
CCCCN(CC)CCNC(=O)c1cc2cc3ccc(Cl)cc3nc2o1	0	0	0	0	0	-	-
COc1ccc(/C=N/Nc2nc3ccccc3o2)cc1O	0	0	0	-	0	-	-
C[C@@H]1CN([C@H](C)CO)C(=O)c2cc(-c3ccc(C#N)cc3)cnc2O[C@H]1CN(C)Cc1ccccn1	-	-	-	0	-	-	-
CCOCCCN=Cc1c(O)n(Cc2ccccc2)c(=O)[nH]c1=O	0	0	0	-	0	-	-
C[C@H]1CN([C@@H](C)CO)C(=O)CCCn2cc(nn2)CO[C@H]1CN(C)C(=O)OCc1ccccc1	-	-	-	0	-	-	-
CN(Cc1ccccc1)C(=S)Nc1ccc(OC(F)F)cc1	0	0	0	-	0	-	-
OCCNc1c2ccccc2nc2c(F)c(F)c(F)c(F)c12	0	0	0	-	71.5	+	+
C[C@H]1CN([C@@H](C)CO)C(=O)c2cc(NC(=O)Nc3cccc4ccccc34)ccc2O[C@@H]1CN(C)S(=O)(=O)c1cn(C)cn1	-	-	-	0	-	-	-
COc1ccc(-c2cc(C(=O)N3CCCC(C(F)(F)F)C3)c3ccccc3n2)cc1 (configuration not stated)	0	0	0	0	96	0	0
O=C(NCCc1cn2ccccc2n1)C1CCCCC1	0	0	0	0	27	109	80
O=C(c1cc(-c2ccccc2Cl)nc2ccccc12)N1CCC1	0	0	0	0	0	-	-
COC(=O)c1c(-c2ccc(OC)cc2)sc2cc3c(cc12)OCO3	0	0	0	0	32	72	77
Cn1c(=O)c2cc(NC(=O)CCc3ccc(O)cc3)ccc2n1Cc1cccc(C(F)(F)F)c1	0	0	0	0	101.1	0	0
COCCNC(=O)C1(C)CCN(C(=O)c2ccc3c(c2)C(C)(C)CCC3(C)C)C1 (configuration not stated)	0	0	0	0	27	0	0
C[C@@H]1CN([C@@H](C)CO)C(=O)c2cc(NS(=O)(=O)c3ccccc3)ccc2O[C@@H](C)CCCCO[C@@H]1CN(C)C(=O)c1ccccc1	-	-	-	0	-	-	-
O=C(c1cc2c(s1)-c1ccccc1OC2)N1CCN(c2ccccc2)CC1	0	0	0	0	0	-	-
O=C(c1cc(-c2ccccc2)nc2ccccc12)N1CCCC1	0	0	0	0	0	-	-
COc1ccc(C2CC(c3ccncc3)=NN2c2ccc(S(N)(=O)=O)cc2)cc1 (configuration not stated)	0	0	0	0	68.4	108.6	87.6
Cc1nc2c(c(C)nn2-c2ccccc2)c(C)c1CCC(=O)N1CCC2(CC1)OCCO2	0	0	-	-	0	-	-
Cc1cc(OCC(=O)NCc2ccncc2)c2c(C)cc(=O)oc2c1	0	0	0	0	79	40	39
CCCc1cc(=O)oc2cc(C)cc(OCC(=O)NCc3cccnc3)c12	0	0	0	0	76.3	+	+
C[C@@H]1CN([C@H](C)CO)C(=O)c2cc(C#CCN(C)C)cnc2O[C@@H]1CN(C)Cc1cccc(F)c1	-	-	-	0	-	-	-
O=C(C[C@@H]1CC[C@H]2[C@@H](COC[C@H](O)CN2C(=O)Nc2ccc(F)cc2)O1)NCCc1ccccc1	-	-	-	0	-	-	-
O=C(C[C@@H]1C[C@H]2c3cc(NC(=O)C4CCOCC4)ccc3O[C@H]2[C@@H](CO)O1)NCc1cc(F)ccc1F	-	-	-	0	-	-	-
O=C(Nc1nc(-c2ccccc2)cs1)c1ccc2c(c1)S(=O)(=O)c1ccccc1C2=O	0	0	0	0	84	+	158
Cc1ccc(S(=O)(=O)NNc2c3ccccc3nc3ccc(Cl)cc23)cc1	0	0	0	0	91.1	41.7	28.4
Cc1cc(C)c(C)c(S(=O)(=O)Nc2ccccc2C(=O)O)c1C	0	0	0	0	27	0	11
CC(C)(C)c1ccc(C(=O)Nc2nnc(SCC(=O)NCC3CCCO3)s2)cc1 (configuration not stated)	0	0	0	0	0	-	-
Cc1ccc(S(=O)(=O)c2cc3c(=O)n4ccccc4nc3n(Cc3ccco3)c2=N)cc1	35	0	0	-	87	+	+
CN(C)CCCNc1cc(-c2ccccc2)nc2cc(-c3cccc(F)c3)nn12	0	0	0	0	78.0	78.4	60.8
